From PubChem BioAssay
SW480 rereplic: A quantitative high throughput screen for small molecules that induce DNA re-replication in SW480 colon adenocarcinoma cells; SW480 DNA re-replication, Hoechst DNA content imaging, 48 h; Potency, µM (top dose mostly 46.1 µM), without a hit: at the top dose re-replication activation, usual class: activators; AID 624297, 2012; 340,000 tested, 1.8% active; also: potency is read from the fitted curve at half-maximal effect; % of control where 0% means no effect; nearly all actives have a fitted effect of over 55% in size
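Quantitative HTS format with DMSO vehicle controls; 48 hr drug incubation at 37 C, then 40 min Hoechst staining and scanning imager measurement at 405 nm excitation.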
RORgamma inh: qHTS for inhibitors of ROR gamma transcriptional activity; 310,000 tested, 5.4% active; Nuclear receptor ROR-gamma (Mus musculus), P51450; Potency, µM (top dose mostly 53.6 µM), for inactives: at the highest dose activity change, negative = inhibition, hits mostly inhibitors; AID 2551, 2010; Drosophila S2 Gal4-RORgamma UAS-luciferase reporter, 20 h; also: potency is read from the fitted curve at half-maximal effect; % is scaled to controls: 0 for no effect and ±100 for the full control effect; nearly all actives have a fitted effect of over 60% in size
Target sequence (P51450 whole entry, looked up, the tested form may be a part): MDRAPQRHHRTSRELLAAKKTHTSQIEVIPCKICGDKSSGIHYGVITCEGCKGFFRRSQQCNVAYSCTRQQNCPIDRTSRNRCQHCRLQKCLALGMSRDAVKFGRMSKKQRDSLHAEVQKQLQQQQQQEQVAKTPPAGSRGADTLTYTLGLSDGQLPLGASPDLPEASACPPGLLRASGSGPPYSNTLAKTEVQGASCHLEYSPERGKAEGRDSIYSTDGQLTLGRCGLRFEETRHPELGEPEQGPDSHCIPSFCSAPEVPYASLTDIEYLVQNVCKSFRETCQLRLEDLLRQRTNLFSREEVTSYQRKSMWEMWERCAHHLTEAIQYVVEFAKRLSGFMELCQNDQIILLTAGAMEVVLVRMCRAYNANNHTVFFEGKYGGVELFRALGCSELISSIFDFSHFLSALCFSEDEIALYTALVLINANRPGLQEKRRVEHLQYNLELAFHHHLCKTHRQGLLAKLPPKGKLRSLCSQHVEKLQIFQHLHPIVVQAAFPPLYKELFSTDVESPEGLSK
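Luminescence from a UAS-regulated Photinus luciferase reporter in stably transfected Drosophila Schneider cells is measured; decreased signal marks ROR gamma inhibition. Fusion expression is induced by 700 uM copper sulfate for 20 hr.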
MCF10A rereplic: A quantitative high throughput screen for small molecules that induce DNA re-replication in MCF 10a normal breast cells. MCF 10A DNA re-replication, Hoechst nuclear intensity, 48 h. Potency, µM (highest dose often 46.1 µM), for inactives: at the top dose activity, positive = re-replication, hits mostly activators. 350,000 tested, 2.9% active; also: potency is read from the fitted curve at half-maximal effect; % of control where 0% means no effect; nearly all actives have a fitted effect of over 50% in size
Gal4-VP16 FLuc: VP16 counterscreen qHTS for inhibitors of ROR gamma transcriptional activity. Drosophila S2 Gal4-VP16 UAS-luciferase, luminescence, 20 h. Potency, µM (highest dose often 53.6 µM), without a hit: top-dose activity, negative = inhibition, usual class: inhibitors. 310,000 tested, 3.5% active. AID 2546, 2010;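 also: Gal4-VP16 expression switched on by copper sulfate through the metallothionein promoter; potency is read from the fitted curve at half-maximal effect; % is scaled to controls: 0 for no effect and ±100 for the full control effect; nearly all actives have a fitted effect of over 50% in size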
IL-1B inflam inh: qHTS for Inhibitors of Inflammasome Signaling: IL-1-beta AlphaLISA Primary Screen; 360,000 tested, 4.7% active; activity change, % at 57.5 µM; THP-1 LPS/ATP IL-1B secretion, AlphaLISA, 16 h; active compounds read low; AID 743279, 2014; in the data active = activity change below about -50%; inconclusive = mostly about -30% to -49%; also: % is scaled to controls: 0 for no effect and ±100 for the full control effect
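THP-1 cells pretreated 1 hr with compounds (up to 57.5 uM final), then stimulated with LPS (250 ng/mL final) plus ATP (1.25 mM final); secreted IL-1B measured by AlphaLISA after 16 hr, decreased signal indicating inhibition.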
Starred values were filed as active, the others as inactive; [ ] = another dose, or the depositor's remark. Only some compounds are listed: those with a hit (about 11% of all), similar ones and a draw of the others. Unless noted, calls follow the shape of the dose curve; as a rule, active = well fitted curve in the direction sought with a large enough effect; inconclusive = small, poorly fitted or top-dose-only effect, or another doubt; inactive = no such curve, though single readings can be large; an effect the other way counts as inactive or inconclusive.

Screening CN(C)CCN(C(=O)c1cccs1)c1nc2cc3c(cc2s1)OCCO3 returned SW480 rereplic 1.3%, RORgamma inh -27.7%, MCF10A rereplic 2.7%, Gal4-VP16 FLuc 1.7% and IL-1B inflam inh -10.9.
`O=c1c(Cl)c(Cl)cnn1Cc1ccc(F)cc1` gave SW480 rereplic 6.51µM*, RORgamma inh inconclusive, MCF10A rereplic 3.66µM*, Gal4-VP16 FLuc inconclusive and IL-1B inflam inh -98.8*.
Screening CN(C(=S)NC(=O)CCCOc1ccc(Cl)cc1Cl)c1ccccc1 returned SW480 rereplic inconclusive, RORgamma inh 5.62µM*, MCF10A rereplic -17.0%, Gal4-VP16 FLuc -77.0% and IL-1B inflam inh -3.9.
Screening COc1ccc(CC(=O)n2[nH]c(=O)cc(C)c2=O)cc1OC returned SW480 rereplic 223.2%, RORgamma inh 11.2µM*, MCF10A rereplic 3.1% and Gal4-VP16 FLuc inconclusive.
`CN(C)c1ccc(/C=N/N(CCC(=O)NC(C)(C)C)C2=NS(=O)(=O)c3ccccc32)cc1` gave SW480 rereplic 18.4µM*, RORgamma inh 25.0%, MCF10A rereplic 18.4µM*, Gal4-VP16 FLuc -5.4% and IL-1B inflam inh -5.5.
Screening O=C(N/N=C/C=C\c1ccccc1[N+](=O)[O-])c1cc(-c2ccc3ccccc3c2)n[nH]1 returned SW480 rereplic 8.2µM*, RORgamma inh 3.16µM*, MCF10A rereplic 10.3µM*, Gal4-VP16 FLuc 4.47µM* and IL-1B inflam inh -1.4.
Screening Cc1cc2cc(CN(Cc3ccco3)C(=S)NCC3CCCO3)c(=O)[nH]c2cc1C (stereo unspecified) returned SW480 rereplic 13.5%, RORgamma inh inconclusive, MCF10A rereplic 3.1%, Gal4-VP16 FLuc inconclusive and IL-1B inflam inh -62.6*.
`CCC(=O)Nc1ccc(S(=O)(=O)N2CCc3ccccc32)cc1` gave SW480 rereplic -10.6%, RORgamma inh 60.6%, MCF10A rereplic inconclusive, Gal4-VP16 FLuc -7.7% and IL-1B inflam inh 32.9.
For COc1ccc(NC(=O)Nc2c(O)ccc3ccccc23)cc1 the results were SW480 rereplic inconclusive, MCF10A rereplic inconclusive and IL-1B inflam inh 14.6.
`c1ccc2c(-c3csc(-c4ccncc4)n3)c[nH]c2c1` gave SW480 rereplic 20.6µM*, RORgamma inh -23.6%, MCF10A rereplic inconclusive, Gal4-VP16 FLuc inconclusive and IL-1B inflam inh -15.4.
For CCc1cccc(C)c1Nc1nc2ccccc2n2cnnc12 the results were SW480 rereplic -4.8%, RORgamma inh -5.8%, MCF10A rereplic 0.3%, Gal4-VP16 FLuc -9.7% and IL-1B inflam inh 34.6.
Screening C/C(=C\c1ccccc1)C(=O)N1CCN(c2cccc(C(F)(F)F)c2)CC1 returned SW480 rereplic -3.2%, RORgamma inh -7.8%[10 µM], MCF10A rereplic inconclusive, Gal4-VP16 FLuc -1.7% and IL-1B inflam inh -64.9*.
For COc1ccc(COC(=O)CCCN=C2NS(=O)(=O)c3ccccc32)cc1F the results were IL-1B inflam inh 5.9.
`Nc1c(C(=O)Nc2ccc(Cl)c(C(=O)O)c2)sc2nc3c(cc12)CCCC3` gave SW480 rereplic inconclusive, RORgamma inh inconclusive, MCF10A rereplic inconclusive, Gal4-VP16 FLuc -19.4% and IL-1B inflam inh 9.9.
For O=C(O)/C=C/C(=O)c1c(-c2ccccc2)[nH]c2ccccc12 the results were SW480 rereplic inconclusive, RORgamma inh 14.1µM*, MCF10A rereplic 20.6µM*, Gal4-VP16 FLuc inconclusive and IL-1B inflam inh 8.6.
Screening O=C(NNC(=O)c1ccccn1)c1cccc([N+](=O)[O-])c1 returned SW480 rereplic inconclusive, RORgamma inh 10µM*, MCF10A rereplic -1.8%, Gal4-VP16 FLuc inconclusive and IL-1B inflam inh 108.0.
Screening O=C(Cn1nc(C(=O)O)c2ccccc2c1=O)Nc1ccccc1C(F)(F)F returned SW480 rereplic -1.1%, RORgamma inh 33.8%, MCF10A rereplic -6.7%, Gal4-VP16 FLuc 7.7% and IL-1B inflam inh -4.5.
Cc1ccc(C2CC(=O)Oc3c(C(C)C)ccc(C)c32)cc1 (stereo unspecified) was read as RORgamma inh -12.4% and Gal4-VP16 FLuc -10.4%.
Screening O=C1NC[C@@H](CCCCN2CCN(CCc3ccc(O)cc3)C(=O)C2=O)N(CCC2CCCCC2)C1=O returned IL-1B inflam inh -16.6.
`CC(C)n1c(=O)c2ccccc2n1S(C)(=O)=O` gave IL-1B inflam inh 54.2.
Screening C=CCN(CC=C)C(=S)NC(=O)Cc1cccc2ccccc12 returned SW480 rereplic 0.5%, RORgamma inh 0.199µM*, MCF10A rereplic -0.4%, Gal4-VP16 FLuc 0.794µM* and IL-1B inflam inh 33.6.
For COCCCn1c(=N)c(C(=O)NCc2ccc3c(c2)OCO3)cc2c(=O)n3ccccc3nc21 the results were SW480 rereplic inconclusive, RORgamma inh 38.2%, MCF10A rereplic 12.1%, Gal4-VP16 FLuc -6.1% and IL-1B inflam inh 3.8.
For NC(=O)c1ccsc1NC(=O)COC(=O)Cc1ccccc1[N+](=O)[O-] the results were IL-1B inflam inh 39.0.
For CCn1c2ccccc2c2cc(C3N=C(N)Nc4nc5ccccc5n43)ccc21 (stereo unspecified) the results were SW480 rereplic 16.1%, RORgamma inh 39.2%, MCF10A rereplic 20.6µM*, Gal4-VP16 FLuc -2.6% and IL-1B inflam inh 9.9.
CCOC(=O)c1cnn(-c2cc(C(C)(C)C)nc3c(-c4ccccc4)c(C)nn23)c1N was read as SW480 rereplic 9.1%, RORgamma inh -22.0%, MCF10A rereplic -5.5%, Gal4-VP16 FLuc 0.8% and IL-1B inflam inh -1.5.
O=C(C1=C[C@H](c2ccc3c(c2)OCO3)C[C@H](OCc2ccc(CO)cc2)O1)N1CCCCCCC1 was read as SW480 rereplic 19.8%[9.22 µM], RORgamma inh 14.1µM*, MCF10A rereplic inconclusive, Gal4-VP16 FLuc -28.5% and IL-1B inflam inh -21.9.
`Cc1ccc2nc(-c3ccc(NC(=O)COC(=O)c4ccc(=O)[nH]c4)cc3)sc2c1` gave SW480 rereplic inconclusive, RORgamma inh 0.282µM*, MCF10A rereplic 1.3%, Gal4-VP16 FLuc 5.01µM* and IL-1B inflam inh 7.7.
`CCOc1cc2[nH]c(=S)n(CCCN3CCOCC3)c(=O)c2cc1OCC` gave SW480 rereplic 0.1%, RORgamma inh -13.0%, MCF10A rereplic 13.1%, Gal4-VP16 FLuc -17.2% and IL-1B inflam inh 7.9.
Screening Fc1cccc(NC(=S)NNc2c3ccccc3nc3ccccc23)c1 returned SW480 rereplic -10.5%, RORgamma inh 10.3%, MCF10A rereplic -1.2%, Gal4-VP16 FLuc -12.0% and IL-1B inflam inh 7.0.
For O=C(Nc1ccc2c(c1)OCO2)N1CCN(c2ncc(C(F)(F)F)cc2Cl)CC1 the results were SW480 rereplic inconclusive, RORgamma inh inconclusive, MCF10A rereplic 18.9%, Gal4-VP16 FLuc -9.2% and IL-1B inflam inh -60.5*.
CCCc1cc(=O)oc2cc(OCC(=O)NCCN3CCOCC3)c(Cl)cc12 was read as IL-1B inflam inh 14.6.
For CCCCCCC1(C)NC(=O)N(C(C)C(=O)Nc2ccc(N3CCOCC3)cc2)C1=O (stereo unspecified) the results were SW480 rereplic 3.3%, MCF10A rereplic -2.5% and IL-1B inflam inh 4.0.
`N#CC[C@H](c1ccccc1)N1CCN(Cc2ccccc2)CCC1=O` gave SW480 rereplic -1.1%, RORgamma inh 3.9%, MCF10A rereplic inconclusive, Gal4-VP16 FLuc -1.5% and IL-1B inflam inh 7.4.
